U2OS ROS induce: inducers of reactive oxygen species in cancer cells; U2OS ROS induction, H2DCF-DA fluorescence; ROS induction (% of piperlongumine), % at 10 µM; actives 2% (n = 46,000); in the data active = ROS induction above about 79%, passing the limit was not always enough;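 also: 0% = DMSO vehicle median and 100% = reference compound median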
* marks the source's active call; other numbers are inactive results. The full list was thinned out, with hits kept by preference.

SMILES	U2OS ROS induce
CC(C)(c1ccccc1)c1ccc(OCC(=O)NC2CCCC2)cc1	1
C=CC1(C)C[C@H](OC(=O)C(C)CO)[C@H]2C(=C)C(=O)O[C@@H]2C1C(=C)CO (stereo partly specified)	134*
CCC(CC)C(=O)N1c2ccccc2Sc2ccccc21	2
CCN(CC)C(=O)Cn1cc(SCC(N)=O)c2ccccc21	-2
CCCCS(=O)CSc1nc(-c2cccs2)cc(-c2ccccc2)c1C#N (stereo unspecified)	18
C=CCNC(=O)[C@H]1[C@@H]2C(=O)O[C@@H](c3ccccc3)[C@@H](c3ccccc3)N2[C@@H](c2ccc(OCCO)cc2)[C@]12C(=O)Nc1ccc(C#Cc3ccc(OC)cc3)cc12	14
Cc1cc(C)cc(Oc2c(C(F)(F)F)oc3c(CN4CC(C)OC(C)C4)c(O)ccc3c2=O)c1 (stereo unspecified)	-12
Cc1cc(C(F)(F)F)nc(SCC(=O)c2cccc([N+](=O)[O-])c2)n1	-10
CCCCCC(=O)Cc1cc(O)c(O)c2c1C(=O)Oc1cc(O)c(C(=O)O)c(CCCCC)c1O2	-10
C[C@@H]1CCCCO[C@H](CN(C)C(=O)C2CCCCC2)[C@@H](C)CN([C@H](C)CO)C(=O)c2cc(NS(=O)(=O)c3ccc(Cl)cc3)ccc2O1	35
C[C@@H]1CN([C@H](C)CO)C(=O)Cc2cc(NC(=O)Cn3cnnn3)ccc2O[C@@H]1CN(C)Cc1ccc(C(F)(F)F)cc1	87*
COc1ccc(S(=O)(=O)N(C)C[C@H]2OCCCC[C@@H](C)Oc3ccc(NS(=O)(=O)c4ccc(Cl)cc4)cc3C(=O)N([C@H](C)CO)C[C@@H]2C)cc1	35
O=C1O[C@@H](c2ccccc2)[C@@H](c2ccccc2)N2[C@@H](c3ccc(OCCO)cc3)[C@]3(C(=O)Nc4ccccc43)[C@@H](C(=O)NC[C@H](O)c3ccccc3)[C@H]12	103*
O=C(c1ccccc1)N1Cc2ccccc2[C@H]2OC(c3ccc(OCCCO)cc3)=N[C@@]2(Cc2ccccc2)C1=O	36
O=C1N=c2ccccc2=C1c1sc(Nc2cccc(C(F)(F)F)c2)nc1O	-8
O=C(Oc1ccc(N(Cc2cccs2)C2=NS(=O)(=O)c3ccccc32)cc1)c1ccccc1	57
COC(=O)c1ccc2c(=O)n(CCC3=CCCCC3)c(SCc3ccc(Cl)cc3)nc2c1	-2
CC1(C)OC2C(CO)OC(n3cnc4c(=O)[nH]cnc43)C2O1 (stereo unspecified)	33
CCCn1c(=S)[nH]c2cc(C(=O)NCc3ccccc3)ccc2c1=O	66
CC(=O)N1CCN(c2ccc([N+](=O)[O-])c(NCc3cccnc3)c2)CC1	40
COc1ccc(C#Cc2cnc3c(c2)C(=O)N([C@H](C)CO)C[C@H](C)[C@H](CN(C)Cc2cccc(C(F)(F)F)c2)O3)cc1OC	60
CCC(Sc1nnc2c3ccccc3n(CC)c2n1)C(=O)NC(C)c1ccccc1 (stereo unspecified)	18
N#Cc1c(C(F)(F)F)cc(-c2cccs2)nc1SCC(=O)Nc1ccccc1C(F)(F)F	8
C[C@@H]1CN([C@H](C)CO)C(=O)Cc2cc(NC(=O)Cc3cn(C)c4ccccc34)ccc2O[C@H]1CN(C)S(=O)(=O)c1ccc(F)cc1	23
COc1ccc(-c2nc3ccccc3s2)cc1	-5
SMILES	U2OS ROS induce
Cc1ccc(N2C(=O)CC2(C(=O)NC2CCCCC2)c2cccs2)cc1 (stereo unspecified)	3
O=C(O)CC1(CC(=O)Nc2ccc(Cl)cc2)CCCC1	-9
Cc1ccc(C2=NN(C(=O)c3ccc(Br)o3)C(c3ccc(C)cc3)C2)cc1 (stereo unspecified)	-12
O=C(CSc1nc2nccnc2c(=O)n1Cc1ccccc1)Nc1ccccc1C(F)(F)F	-9
C[C@H]1CN([C@@H](C)CO)C(=O)Cc2cc(NS(=O)(=O)c3ccc(Cl)cc3)ccc2O[C@H]1CN(C)Cc1ccc(Cl)c(Cl)c1	2
CCCc1c(C#N)c(N)nc(SCCCN2CCN(c3cccc(Cl)c3)CC2)c1C#N	126*
C[C@@H]1CN([C@@H](C)CO)C(=O)Cc2cc(NS(C)(=O)=O)ccc2O[C@@H]1CN(C)Cc1ccc(Cl)c(Cl)c1	104*
COc1ccc(S(=O)(=O)Nc2ccc3c(c2)C(=O)N([C@@H](C)CO)C[C@@H](C)[C@@H](CN(C)Cc2ccc(-c4ccccc4)cc2)O3)cc1	21
CC(C)CCNC(=O)c1ccc2nc(-c3cccs3)c(-c3cccs3)nc2c1	-1
CC(C)c1cc(C(C)C)c(S(=O)(=O)N2CCCC2)c(C(C)C)c1	11
CC1(C)Cc2nc3sc4c(NCC5CCCO5)ncnc4c3cc2CO1 (stereo unspecified)	-11
CC(=O)Nc1ccc(C(=O)Nc2cccc(NC(=O)c3ccco3)c2)cc1	4
Cc1noc(C)c1S(=O)(=O)Nc1ccc2c(c1)C(=O)N([C@H](C)CO)C[C@H](C)[C@@H](CN(C)S(=O)(=O)c1ccc(F)cc1)OCCCC[C@@H](C)O2	126*
C[C@@H]1CN([C@@H](C)CO)C(=O)c2cccc(NC(=O)Nc3ccc4c(c3)OCO4)c2O[C@H]1CN(C)Cc1ccc(C(=O)Nc2ccccc2N)cc1	41
C[C@H]1CN([C@@H](C)CO)C(=O)c2cc(NC(=O)Cc3cn(C)c4ccccc34)ccc2O[C@@H]1CN(C)Cc1ccc(-c2ccccc2)cc1	153*
C[C@@H]1CN([C@H](C)CO)C(=O)Cc2cc(N(C)C)ccc2O[C@@H]1CN(C)Cc1ccc(C(=O)O)cc1	-5
C[C@H]1CN([C@@H](C)CO)C(=O)c2cc(NC(=O)Nc3ccc4c(c3)OCO4)ccc2O[C@@H]1CN(C)C(=O)Nc1ccc(C(F)(F)F)cc1	21
COc1ccc(CN(C)C[C@@H]2Oc3ccc(NC(=O)C4CC4)cc3CC(=O)N([C@H](C)CO)C[C@@H]2C)cc1	104*
CCCn1c(=O)c2c(nc3n2CCCN3Cc2ccco2)n(C)c1=O	12
CCOC(=O)c1nnn2c1nc(SCC(N)=O)c1ccccc12	17
CC(C)(C)C(=O)CSc1nc2c(cc1C#N)N1CCC2CC1	5
CC(C)CCNS(=O)(=O)Cc1ccccc1	-8
CC1=NN(c2ccc(S(N)(=O)=O)cc2)C(=O)/C1=C\C=C/c1ccccc1	31
CCCN1CC=C2C(C#N)=C(N)C(C#N)(C#N)C3(C(=O)Nc4ccccc43)C2C1 (stereo unspecified)	38
Fc1ccc(Nc2nc3ccccc3nc2Nc2ccc(F)cc2)cc1	-8
CC(=O)N1CCOc2cc(S(=O)(=O)N3CCCCC3)ccc21	-12
C[C@@H]1CN([C@@H](C)CO)C(=O)c2cccc(NC(=O)Nc3ccc4c(c3)OCO4)c2O[C@@H]1CN(C)Cc1ccc(C(=O)Nc2ccccc2N)cc1	9
O=C1N(CCS(=O)(=O)c2ccccc2)Cc2ccccc2C[C@]12N=C(c1ccc(OCCCO)cc1)O[C@@H]2c1ccccc1	99*
COc1ccc(NC(=O)Cc2nc(-c3ccc([N+](=O)[O-])cc3)cs2)cc1	94*
